# Assay results: PubChem BioAssay (NCI)
# Several values for one entry are separate records, joined by “and”; a condition that tells them apart may be missing. Equal values may be shown once. Compounds without any hit were thinned out: in the full panel of roughly 83,000, 20% have a hit.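 Compound tested at a single concentration for 48 hours in 96-well plates; a percent growth value below 10 was scored as active.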 Activity calls are given as the source filed them.
# System: HL-60(TB) leukemia
# Experiment: NCI-60 one-dose screen, 48 h (100 = growth as untreated, 0 = no growth, -100 = all killed)
# Conditions: 10 µM unless noted
row,Compound,growth
1,O=C1CC2(O)CSc3nc(=O)cc(n32)N1 (centres undefined),100% (inactive)
2,COc1cc(-c2nc3occn3c2-c2ccnc(NCCNS(=O)(=O)c3ccc(Cl)cc3)n2)ccc1F,100% (inactive)
3,COc1ccc(-c2cn(-c3cccc(C(=O)/C=C/c4cc(OC)c(OC)c(OC)c4)c3)c(=O)[nH]2)cc1OC,66.6% (inactive)
4,OC(CC(c1ccccc1)c1cccc2ccccc12)(c1ccccc1)c1ccccc1 (centres undefined),99.1% (inactive) and 101% (inactive)
5,COc1cc2c(cc1-c1c(C)noc1C)ncc1nc(C3CCOCC3)n([C@@H](C)COC(F)F)c12,24.7% (inactive)
6,COc1cccc(C2C(C#N)=C(N)Oc3cc4c(cc32)OCO4)c1 (centres undefined),-45% (active)
7,CC(=O)OCC1OC(OCC2OC(OC(C)=O)C(OC(C)=O)C(OC(C)=O)C2OC(C)=O)C(OC(C)=O)C(OC(C)=O)C1OC(C)=O (centres undefined),115% (inactive)
8,N#C/C(=C\c1ccc(-c2ccc(Cl)cc2)o1)C(=O)Nc1ncc(Cc2ccc(Cl)cc2)s1,80.1% (inactive)
9,COc1ccc(C(=O)c2c(N)nc3n2CCCC3)cc1OC,94.1% (inactive)
10,COc1ccc2cc(C(=O)c3coc4ccc(O)cc34)ccc2c1,73.2% (inactive)
11,CCOC(=O)Nc1ccc(-c2nc(-c3cccc(OCCN4CCOCC4)c3)c(-c3ccnc(Br)c3)[nH]2)cc1,-23.2% (active)
12,Cc1nn(-c2ccccc2)c2nc(C)n(-c3ccc(Br)cc3)c(=O)c12,-5.26% (active)
13,COc1cc(CN(CCC(O)N2CCCC2=O)Cc2ccc3c(c2)OCO3)cc(OC)c1OC (centres undefined),90.6% (inactive)
14,CN(C)Cc1ccccn1,108% (inactive)
15,CCOC(=O)C1=C(N)Oc2c(sc3c(F)cccc23)C1c1ccc(O)cc1 (centres undefined),18.4% (inactive)
16,O=C(N/N=C/c1ccc(F)cc1)c1[nH]c2ccc(I)cc2c1-c1ccccc1,51.2% (inactive)
17,Nc1nc2c([nH]1)c1[nH]c3ccccc3c1c1[nH]c3ccccc3c21,25.5% (inactive)
18,C=C[C@]1(C)C=C2C(=O)[C@@]3(O)OC(=O)[C@@]4(CCCC(C)(C)[C@H]34)[C@@]2(O)CC1,-25% (active)
19,O=C1/C(=C/c2ccc([N+](=O)[O-])cc2)Oc2ccc(O)cc21,86.1% (inactive)
20,O=C(CCCn1c2c(sc3ccccc32)c(=O)n2nnc(-c3ccccc3)c12)NCCc1cnc[nH]1,82.4% (inactive)

row,Compound,growth
1,Clc1ccc(C(Cn2ccnc2)OCc2ccsc2Cl)c(Cl)c1 (centres undefined),6.05% (active)
2,CC(C)(C)c1cc(C(=O)Nc2ccc(C(=O)NCCN)cc2)cc(C(C)(C)C)c1,-68.4% (active)
3,Cc1cc(OCc2ccc(C(F)(F)F)cc2)c2c(c1)C(=O)C=C(NCCN1CCCC1)C2=O,96.6% (inactive)
4,CN1CCN(CCOc2ccc(-c3cnc4c(-c5ccccc5F)cnn4c3)cc2)CC1,-30.2% (active)
5,CCc1ccc(Oc2cn[nH]c2-c2ccc(OCCc3ccc(F)cc3)cc2O)cc1,111% (inactive)
6,C#CC(=O)Nc1cccc2c1cc(C)n2-c1nc2c(c(NCc3ccccc3)n1)CCCC2,-40.1% (active)
7,OB(O)c1cccc(-c2nc3ccc4[nH]ncc4c3c3c2CCCC3)c1,32.6% (inactive)
8,COc1ccc2oc3cc(NCCN(C)C)ccc3c(=O)c2c1,22% (inactive)
9,COc1ccc(C2=Cn3c(CCC(=O)c4nc5ccccc5[nH]4)nnc3SC2)cc1,95.6% (inactive)
10,CN1CCN(CCCOc2cccc3nc(Nc4ccc(Cl)c(C(F)(F)F)c4)ccc23)CC1,82.3% (inactive)
11,CC1(C)CC(=O)NC1=O,111% (inactive)
12,CN(C)CCCN1c2ccccc2Sc2ccc(Cl)cc21,107% (inactive) and 92.5% (inactive)
13,O=[N+]([O-])C=C(c1ccccc1)c1ccccc1,60.2% (inactive)
14,COC(=O)CCOc1ccccc1,102% (inactive)
15,CC1(C)CC(=O)c2cc3c(N)c(C(=O)Nc4ccc(Cl)cc4)sc3nc2C1,107% (inactive)
16,CCCC1CCC(=C2C(=O)CCC2=O)O1 (centres undefined),148% (inactive) and 153% (inactive)
17,Cc1ccc(Nn2c(SCC(=O)Nc3nc(-c4ccccc4)cs3)nc(C)c2C)cc1,63.8% (inactive)
18,COc1cccc(-c2nn(-c3ccccc3)cc2-c2ccnc(NCCNC(=O)Nc3ccc(Cl)c(Cl)c3)c2)c1,0.89% (active)
19,COc1ccc(C2NC(=O)C(C#N)c3c2sc2c(F)cccc32)cc1 (centres undefined),10.5% (inactive)
